SARS PLpro yeast: SARS-CoV PLP inhibition in yeast | Potency, µM (doses to about 32.9 µM), without a hit: top-dose activity, positive = growth rescue, most hits filed as activators | S. cerevisiae expressing SARS-CoV PLpro, growth rescue | 0.19% of 330,000 active; note: potency is the fitted concentration of half-maximal effect; 0% is about no effect; nearly all actives have a fitted effect of over 55% in size
NS1 inh: blocks influenza NS1 protein function | Potency, µM (doses to about 46.1 µM), inactives show at the top dose activity, positive = more growth | 0.4% of 270,000 active; note: potency is the fitted concentration of half-maximal effect; actives are rising curves; nearly all actives have a fitted effect of over 50% in size
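S. cerevisiae expressing influenza A NS1, grown in glucose, washed, then diluted 1:100 into pH 6.0 -URA galactose medium with 23 nl compound. Growth recovery read as OD600; NS1-free strain serves as control.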
Shiga inhibitor: inhibitors of Shiga toxin in Vero cells. Vero cells, Shiga toxin protein synthesis inhibition reporter. inhibition, % at 38.7 µM. 9.2% of 290,000 active. AID 2315; in the data active = inhibition mostly above about 28%, no sharp cut-off; inactive = mostly below about 43%; note: 0% is about no effect
Cycloheximide cs: counter-screen hit for Shiga toxin inhibitors, cycloheximide; cell reporter, cycloheximide protein synthesis inhibition counterscreen; max response, %; 12% of 300,000 active; in the data active = max response mostly above about 13%, no sharp cut-off; inactive = mostly below about 14%; note: read at 38.3 µM for the half of the compounds with a filed dose; 0% is about no effect
Starred values were filed as active, the others as inactive; ? = inconclusive; . = not tested or not shown; + = active, no number; [ ] = remark or other dose. A selection: hits, their analogues and other compounds. The true share with any hit is near 12%. Unless noted, calls come from the whole dose curve.

SMILES | SARS PLpro yeast | NS1 inh | Shiga inhibitor | Cycloheximide cs
CCCCCN1CC(=O)N2Cc3[nH]c4ccccc4c3C[C@H]2C1=O | 0% | -2% | -7 | 8
COc1ccccc1/C=C/C(=O)N1CCN(S(=O)(=O)c2cccs2)CC1 | 1% | . | . | .
COc1c([N+](=O)[O-])cc(C(=O)NNC(=O)c2ccc(C)cc2)cc1[N+](=O)[O-] | 0% | -14% | -3 | 1
O=c1cc(-c2ccccc2F)oc2ccccc12 | -29% | -7% | 59* | 28*
CC1CC(C)CN(c2cc(N(C)CCO)c([N+](=O)[O-])c3nonc23)C1 (stereo not given) | 3% | . | -19 | -6
CN1C(=O)/C(=C/c2ccc(C(=O)Nc3ccc(O)cc3C(=O)O)cc2)SC1=S | 0% | 23% | 13 | 4
CCOc1ccccc1NCc1nnc(-c2ccccc2)o1 | 15% | -18% | 11 | 15*
Cc1ccc(-c2nn(-c3ccccc3)cc2C=O)o1 | -6% | . | 112* | 51*
COc1ccc2c(c1)oc(=O)c1c3ccccc3[nH]c21 | -2% | -3% | 57* | 62*
O=C(N/N=C/c1cccc(O)c1)c1cc(-c2ccc3c(c2)OCO3)n[nH]1 | -6% | -7% | 12 | 10*
O=C(CCSc1ccccc1)Nc1ncccn1 | 0% | -6% | 5 | 30*
O=C(COc1ccc2ccccc2c1Br)N1CCOCC1 | -30% | -5% | 39* | 25
COCC(=O)NC1CCN(CC(=O)Nc2ccc(OC)cc2[N+](=O)[O-])CC1 | 5% | -1% | -6 | -2
Cc1cccc([C@@H]2[C@@H]3C(=O)N(Cc4ccccc4)C(=O)[C@@H]3[C@]3(Cc4ccc(Cl)cc4)C(=O)N(c4ccc(Br)cc4)C(=O)N23)c1 | -5% | ? | 0 | -1
Nc1c(-c2cccs2)cnn1-c1nc(-c2ccc(F)cc2)cs1 | -1% | 6% | 44* | 17*
CSc1nc(-c2ccccc2)nn1C(=O)c1ccco1 | 1% | 1% | 11 | -2
Nc1nnc(-c2ccccc2F)s1 | -1% | 2% | 86* | 21*
CC1(C)C(=O)Nc2ccccc2N1C(=O)COC(=O)c1cccs1 | 4% | . | . | .
Cc1cc(NC(=O)c2cc3cccc([N+](=O)[O-])c3[nH]2)ccc1F | -9% | 6% | 86* | 56*
COc1ccccc1C(=O)COC(=O)c1cccs1 | -16% | . | . | .
CCOC(=O)Cn1c(=N)n(Cc2ccccc2F)c2ccccc21 | 5% | -4% | -9 | -2
O=C(Nc1nnc(S(=O)(=O)N2CCCCCC2)s1)c1ccc(Cl)cc1 | -5% | 2% | 20 | -12
CC(C)(C)C(=O)OCc1nc(-c2ccc3c(c2)OCCO3)cs1 | 6% | -4% | 114* | 54*
CCCNC(=O)C1CCN(c2cc(-c3ccccc3)nc3ncnn23)CC1 | 1% | 1% | -18 | -3
CCOC(=O)c1c(C)[nH]c(C(=O)C(C)Cl)c1C (stereo not given) | -1% | 2% | 46 | 10
SMILES | SARS PLpro yeast | NS1 inh | Shiga inhibitor | Cycloheximide cs
Cc1[nH]n(-c2ccc(F)cc2)c(=O)c1/C=N/c1sc2c(c1C#N)CCCC2 | -1% | 1% | 0 | -2
CNC(=O)c1ccc(-c2ccc(Cl)c(Cl)c2)s1 | -24% | . | 66* | 42*
Cc1ccc(S(=O)(=O)N(C)C)cc1NC(=O)COC(=O)C1=COCCO1 | -1% | . | . | .
O=C(O)CCC(=O)N1CCc2cc(S(=O)(=O)Nc3ccc4c(c3)OCCO4)ccc21 | -5% | 15% | 12 | 8
c1cnc2c(OCc3cn4cccnc4n3)cccc2c1 | -9% | 16% | 77 | 28*
O=C(Nc1ccc(-c2csc(-c3ccccc3)n2)cc1)c1ccccc1 | -5% | -11% | -10 | -2
CC(=O)c1c(C)[nH]c(C(=O)CSc2ccc(F)cc2)c1C | 0% | -1% | 98* | 49*
COc1ccc(OCc2cc(C(=O)N3CCC(OC)CC3)no2)c2ccccc12 | -8% | -26% | 126* | 41*
COc1cccc(OC)c1C(=O)NC(=S)Nc1ccc2oc(-c3ccncc3)nc2c1 | -1% | . | 5 | 6
Cc1nonc1NC(=O)CSc1nc2c(C)cccc2cc1C#N | -7% | . | 68* | 41*
Brc1ccc(-c2cn3c(n2)SCC3)cc1 | -1% | -7% | 100* | 35*
O=C(Nc1ccc2c(c1)OCO2)C1CCN(C(=O)c2ccc([N+](=O)[O-])cc2)CC1 | -1% | 5% | 8 | 8
O=C(CN1CCCCCC1)N/N=C/c1ccc2ccccc2c1 | -4% | -5% | 74* | 43*
COc1ccc(S(N)(=O)=O)cc1C(=O)OCC(=O)N1CC(=O)Nc2ccccc21 | -3% | . | . | .
COc1cc(N)c(Cl)cc1C(=O)OCC(=O)NCc1cccs1 | -3% | . | . | .
Cc1nc(NC(=O)c2oc3ccccc3c2C)sc1C(=O)N(C)C | -14% | -13% | 52* | 40*
CCOc1ccc(C=NNc2ccc(S(=O)(=O)Nc3ccccc3C(=O)O)cc2[N+](=O)[O-])cc1OC | 3% | . | . | .
CCCc1cc(=O)[nH]c(Nc2ccc3c(c2)OCCO3)n1 | -1% | . | 42* | 36*
CC1CCc2nc(/C(C#N)=C/c3ccncc3)sc2C1 (stereo not given) | 2% | . | 96* | 38*
NC(=O)NOC[C@@H]1NC(=O)NC1=O | . | 0% | . | .
COCC(C)n1c(C)cc(C(=O)COC(=O)c2oc3ccccc3c2C)c1C (stereo not given) | -1% | 9% | 45 | 14
Cc1cccnc1N(C(=O)Nc1ccccc1)C1=NCC(C)(C)S1 | 2% | -34% | 90 | 7
CCc1ccc(/C(C)=N\Nc2ccc([N+](=O)[O-])cc2)cc1 | -6% | -65% | 37 | 19*
CC(C)c1ccc(/C=N/N2CCCCC2)cc1 | -6% | . | 139* | 31*
COC(=O)C1=C(C)NC(=O)NC1c1ccc(N2CCC(c3ccccc3)=N2)cc1 (stereo not given) | 0% | 1% | -1 | -1
SMILES | SARS PLpro yeast | NS1 inh | Shiga inhibitor | Cycloheximide cs
O=C(Nc1cccc(NC(=O)c2cccc(F)c2)n1)c1cccc(F)c1 | -5% | -6% | 70* | 23*
O=C(Nc1ccc(N2CCN(C(=O)c3ccccc3)CC2)cc1)c1ccc(Br)o1 | -12% | ? | -3 | 9
O=c1c2ccccc2ncn1C1CCCCC1 | . | -15% | 25 | -2
CCn1cc(CN2CCCC(C(=O)Nc3cccc(-c4cc5ccccc5[nH]4)c3)C2)c(C)n1 (stereo not given) | -1% | 17% | -7 | 0
O=C(O)c1cc(-c2c[nH]c3ccccc23)nc2cc3ccccc3cc12 | -2% | 6% | 67* | 36*
Cc1ccc(/C(N)=N/OC(=O)Oc2ccccc2)cc1 | -6% | -14% | 22 | -3
COc1ccc(CNC(=O)Nc2cccc3ccccc23)cc1 | 4% | -6% | 21 | -2
O=C(CN1CCN(Cc2ccc(Cl)cc2)CC1)N/N=C/c1cccc(F)c1 | 0% | 0% | -2 | 2
c1ccc2c(c1)Nc1cc3ccccc3cc1S2 | 0% | 1% | 47* | 26*
COC(=O)c1c(-c2ccccc2Cl)noc1-c1cnc(N)nc1C(F)(F)F | 1% | 6% | -2 | -1
O=C(CSc1nnc(-c2ccc(Cl)cc2)n1Cc1ccco1)c1cccs1 | -2% | -1% | 44* | 58*
CCN(CC)C(=O)c1sc(NC(=O)c2ccc3c(c2)OCO3)c(C(N)=O)c1C | . | -8% | 25 | 42*
